Results on 35 targets are retold here after the supplement of paper PMC10849652.

Targets with a hit are over-represented here; the source holds about 7,900 in all. About 0.6% of all pairs of compound and target were hits.

UniProt Q14527, sequence (Q14527 whole entry, looked up): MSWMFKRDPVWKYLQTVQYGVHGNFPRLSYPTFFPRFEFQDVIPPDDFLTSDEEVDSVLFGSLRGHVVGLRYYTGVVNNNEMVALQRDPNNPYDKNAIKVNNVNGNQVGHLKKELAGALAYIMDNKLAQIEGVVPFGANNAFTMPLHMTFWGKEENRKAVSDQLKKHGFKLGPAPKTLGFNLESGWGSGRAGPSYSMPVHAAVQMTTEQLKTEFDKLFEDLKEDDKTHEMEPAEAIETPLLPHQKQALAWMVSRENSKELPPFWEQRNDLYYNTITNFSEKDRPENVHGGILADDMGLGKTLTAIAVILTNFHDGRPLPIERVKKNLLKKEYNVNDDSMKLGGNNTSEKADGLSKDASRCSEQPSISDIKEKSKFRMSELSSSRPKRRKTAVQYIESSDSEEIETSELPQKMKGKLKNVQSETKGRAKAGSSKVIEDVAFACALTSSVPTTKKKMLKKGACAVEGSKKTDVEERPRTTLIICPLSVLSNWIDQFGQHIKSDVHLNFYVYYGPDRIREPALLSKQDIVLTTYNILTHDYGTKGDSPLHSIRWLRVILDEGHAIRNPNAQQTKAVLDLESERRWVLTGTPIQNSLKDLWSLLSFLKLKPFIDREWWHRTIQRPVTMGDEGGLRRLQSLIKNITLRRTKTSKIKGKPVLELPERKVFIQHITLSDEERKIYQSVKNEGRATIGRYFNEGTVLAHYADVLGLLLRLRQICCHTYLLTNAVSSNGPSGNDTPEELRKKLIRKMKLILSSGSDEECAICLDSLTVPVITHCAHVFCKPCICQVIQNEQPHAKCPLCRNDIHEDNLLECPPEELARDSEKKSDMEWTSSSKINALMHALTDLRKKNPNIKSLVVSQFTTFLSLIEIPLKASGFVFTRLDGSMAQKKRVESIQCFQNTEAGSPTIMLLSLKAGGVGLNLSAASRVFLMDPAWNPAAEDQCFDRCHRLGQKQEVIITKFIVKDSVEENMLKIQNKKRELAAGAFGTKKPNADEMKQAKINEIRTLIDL
UniProt Q7Z4Q2, sequence (Q7Z4Q2 whole entry, looked up): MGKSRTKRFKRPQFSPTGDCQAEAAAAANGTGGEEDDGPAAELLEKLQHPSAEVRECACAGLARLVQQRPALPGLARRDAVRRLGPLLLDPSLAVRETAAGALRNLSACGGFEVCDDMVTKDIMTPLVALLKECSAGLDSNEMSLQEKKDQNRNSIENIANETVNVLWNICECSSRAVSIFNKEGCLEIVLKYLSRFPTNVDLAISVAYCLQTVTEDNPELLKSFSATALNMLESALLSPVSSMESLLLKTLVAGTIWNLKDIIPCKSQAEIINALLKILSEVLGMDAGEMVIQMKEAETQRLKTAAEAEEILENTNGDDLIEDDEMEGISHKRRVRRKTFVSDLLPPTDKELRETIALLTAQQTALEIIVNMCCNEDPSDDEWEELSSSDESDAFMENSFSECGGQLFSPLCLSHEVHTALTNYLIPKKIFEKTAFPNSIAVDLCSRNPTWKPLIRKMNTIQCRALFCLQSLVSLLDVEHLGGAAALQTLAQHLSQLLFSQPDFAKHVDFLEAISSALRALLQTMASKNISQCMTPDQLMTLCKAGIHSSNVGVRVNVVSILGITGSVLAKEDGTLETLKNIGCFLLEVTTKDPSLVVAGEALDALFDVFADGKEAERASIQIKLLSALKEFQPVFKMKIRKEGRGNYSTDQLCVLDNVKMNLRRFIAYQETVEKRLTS
UniProt O94925, sequence (O94925 whole entry, looked up): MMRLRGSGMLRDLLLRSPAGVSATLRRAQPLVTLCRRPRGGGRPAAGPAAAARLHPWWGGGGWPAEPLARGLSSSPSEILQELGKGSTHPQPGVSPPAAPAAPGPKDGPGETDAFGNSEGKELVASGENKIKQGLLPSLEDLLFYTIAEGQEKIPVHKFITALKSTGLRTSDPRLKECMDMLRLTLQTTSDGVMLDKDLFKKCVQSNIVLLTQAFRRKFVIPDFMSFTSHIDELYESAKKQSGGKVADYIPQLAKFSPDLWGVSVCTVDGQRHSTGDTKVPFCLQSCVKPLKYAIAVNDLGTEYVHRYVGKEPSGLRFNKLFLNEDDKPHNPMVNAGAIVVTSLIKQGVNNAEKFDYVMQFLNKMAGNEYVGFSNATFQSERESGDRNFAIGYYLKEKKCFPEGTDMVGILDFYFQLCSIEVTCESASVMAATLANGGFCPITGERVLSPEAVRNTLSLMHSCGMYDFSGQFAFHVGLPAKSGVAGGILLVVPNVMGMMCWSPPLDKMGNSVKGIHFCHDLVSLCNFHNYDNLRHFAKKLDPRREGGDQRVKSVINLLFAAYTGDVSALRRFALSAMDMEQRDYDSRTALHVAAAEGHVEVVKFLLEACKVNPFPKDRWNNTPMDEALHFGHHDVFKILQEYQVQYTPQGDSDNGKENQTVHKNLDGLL
UniProt Q9Y680, sequence (Q9Y680 whole entry, looked up): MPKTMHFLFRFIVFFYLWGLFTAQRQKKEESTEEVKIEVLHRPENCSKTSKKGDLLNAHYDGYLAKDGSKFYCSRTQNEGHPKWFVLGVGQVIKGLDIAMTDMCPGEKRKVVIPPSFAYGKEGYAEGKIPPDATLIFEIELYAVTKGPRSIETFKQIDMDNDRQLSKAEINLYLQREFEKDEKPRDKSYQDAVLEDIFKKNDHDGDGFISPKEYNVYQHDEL
UniProt P31943, sequence (P31943 whole entry, looked up): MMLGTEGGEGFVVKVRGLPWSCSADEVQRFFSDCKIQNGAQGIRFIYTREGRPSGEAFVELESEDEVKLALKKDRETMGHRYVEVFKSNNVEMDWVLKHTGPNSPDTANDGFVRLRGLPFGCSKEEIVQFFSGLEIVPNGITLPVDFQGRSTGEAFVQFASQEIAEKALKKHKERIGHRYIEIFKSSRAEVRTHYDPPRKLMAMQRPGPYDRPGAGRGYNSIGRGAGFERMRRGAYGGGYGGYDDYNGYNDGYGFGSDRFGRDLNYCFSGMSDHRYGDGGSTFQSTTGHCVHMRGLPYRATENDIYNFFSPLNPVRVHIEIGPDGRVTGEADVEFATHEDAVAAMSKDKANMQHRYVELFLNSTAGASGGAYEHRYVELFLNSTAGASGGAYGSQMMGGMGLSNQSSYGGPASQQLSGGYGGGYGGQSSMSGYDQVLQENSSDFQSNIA
UniProt Q06546, sequence (Q06546 whole entry, looked up): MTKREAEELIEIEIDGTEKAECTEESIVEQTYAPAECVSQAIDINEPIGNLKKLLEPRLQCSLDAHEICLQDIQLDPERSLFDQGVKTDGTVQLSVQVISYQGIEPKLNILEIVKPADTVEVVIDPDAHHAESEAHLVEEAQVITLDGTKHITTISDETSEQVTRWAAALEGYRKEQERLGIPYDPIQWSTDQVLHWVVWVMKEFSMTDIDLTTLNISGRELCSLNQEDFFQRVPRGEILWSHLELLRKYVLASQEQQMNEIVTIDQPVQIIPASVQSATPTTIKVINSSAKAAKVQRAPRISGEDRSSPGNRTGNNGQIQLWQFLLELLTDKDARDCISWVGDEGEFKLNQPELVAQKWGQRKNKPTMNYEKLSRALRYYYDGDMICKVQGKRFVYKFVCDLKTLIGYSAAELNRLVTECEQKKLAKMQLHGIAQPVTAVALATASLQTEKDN
UniProt Q9Y692, sequence (Q9Y692 whole entry, looked up): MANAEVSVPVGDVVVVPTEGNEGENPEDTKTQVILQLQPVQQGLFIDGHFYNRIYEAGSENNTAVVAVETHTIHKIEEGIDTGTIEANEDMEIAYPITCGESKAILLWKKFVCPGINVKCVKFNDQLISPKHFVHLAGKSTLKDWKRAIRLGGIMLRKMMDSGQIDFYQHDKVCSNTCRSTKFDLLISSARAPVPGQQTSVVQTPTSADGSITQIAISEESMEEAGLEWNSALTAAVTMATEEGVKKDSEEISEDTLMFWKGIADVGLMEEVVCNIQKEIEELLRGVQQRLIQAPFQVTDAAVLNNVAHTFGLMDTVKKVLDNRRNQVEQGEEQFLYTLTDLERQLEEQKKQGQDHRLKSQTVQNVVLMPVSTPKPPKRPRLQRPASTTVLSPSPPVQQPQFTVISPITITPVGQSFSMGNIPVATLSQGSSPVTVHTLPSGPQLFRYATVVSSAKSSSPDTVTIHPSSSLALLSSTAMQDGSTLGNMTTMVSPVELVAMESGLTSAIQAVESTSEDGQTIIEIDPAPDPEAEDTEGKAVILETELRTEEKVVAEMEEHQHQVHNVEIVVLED
UniProt Q12894, sequence (Q12894 whole entry, looked up): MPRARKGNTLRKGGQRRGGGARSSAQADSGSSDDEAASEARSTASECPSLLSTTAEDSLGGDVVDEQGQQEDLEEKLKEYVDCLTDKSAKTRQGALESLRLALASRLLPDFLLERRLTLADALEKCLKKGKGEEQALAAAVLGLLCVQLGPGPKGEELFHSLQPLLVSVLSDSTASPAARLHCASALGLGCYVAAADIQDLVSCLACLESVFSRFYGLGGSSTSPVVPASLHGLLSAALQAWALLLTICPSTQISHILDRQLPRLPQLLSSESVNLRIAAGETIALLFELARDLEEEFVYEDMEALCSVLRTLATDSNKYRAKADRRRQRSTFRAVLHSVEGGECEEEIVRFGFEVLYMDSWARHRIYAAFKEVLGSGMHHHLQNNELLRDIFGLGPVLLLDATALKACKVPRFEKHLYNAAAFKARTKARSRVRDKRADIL
UniProt Q02790, sequence (Q02790 whole entry, looked up): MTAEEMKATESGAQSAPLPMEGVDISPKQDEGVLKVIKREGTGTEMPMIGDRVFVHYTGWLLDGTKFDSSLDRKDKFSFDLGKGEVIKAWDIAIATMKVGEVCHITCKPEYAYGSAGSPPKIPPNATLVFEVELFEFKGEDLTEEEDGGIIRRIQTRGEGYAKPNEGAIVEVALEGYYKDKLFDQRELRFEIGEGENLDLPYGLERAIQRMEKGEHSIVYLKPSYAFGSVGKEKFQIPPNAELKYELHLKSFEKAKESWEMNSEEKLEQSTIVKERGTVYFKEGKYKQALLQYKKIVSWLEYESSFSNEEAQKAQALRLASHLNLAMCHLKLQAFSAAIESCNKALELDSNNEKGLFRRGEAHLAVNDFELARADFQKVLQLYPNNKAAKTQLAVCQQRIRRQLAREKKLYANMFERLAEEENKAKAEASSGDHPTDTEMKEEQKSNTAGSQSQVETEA

Compound in the assay: Cc1ccc(NC(=O)c2ccc(CN3CC[C@H](N(C)C)C3)c(C(F)(F)F)c2)cc1Nc1nccc(-c2cncnc2)n1 [bafetinib]
The experiment in a line: log2 fold change, soluble protein after heating vs DMSO (PISA); higher = thermal stabilisation; K562 cells, 10 uM, 30 min; active = over 0.2 and 3.5 SD of the protein, either way, in both replicates (recomputed). Summed up:
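For each measurement, 10 μM compound was applied for 30 min to K562 cells at 2×10^6 cells/mL. Aliquots were heated for 3 min across 48°C-58°C, pooled, and extracted in PBS with 0.5% NP-40 at 4°C; the supernatant after 21,000xg for 90 min was soluble protein. This was quantified by TMTpro 16plex LC-MS/MS with channel sums equalised, and thermal stability was reported relative to control samples from duplicates, on a log2 fold-change scale.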
FUBP3 (UniProt Q96I24): the log2 fold change was -0.035 (inactive).
FKBP3 (UniProt Q00688): the log2 fold change is 0.014 (inactive).
On to HDAC6 (UniProt Q9UBN7), for which the log2 fold change is -0.18 (inactive).
On to GALK1 isoform 2 (UniProt P51570), for which the log2 fold change was 0.061 (inactive).
Under IFRD2 isoform 2 (UniProt Q12894) stands -0.083 (inactive); under FKBP7 (UniProt Q9Y680), 0 (inactive).
For HEATR3 (UniProt Q7Z4Q2) the value was 0.058 (inactive).
Turning to FKBP4 (UniProt Q02790), the log2 fold change was -0.014 (inactive).
Under GABARAPL2 (UniProt P60520) stands -0.168 (inactive).
For GIGYF2 (UniProt Q6Y7W6) the value was -0.076 (inactive).
For GSR (UniProt P00390), the log2 fold change is -0.031 (inactive).
Regarding GNAS (UniProt Q5JWF2), the log2 fold change was 0.129 (inactive).
HIST2H2BF isoform 2 (UniProt Q5QNW6): the log2 fold change was 0.211 (inactive).
For HLTF (UniProt Q14527) the value was -0.003 (inactive); for GALNT4 (UniProt Q8N4A0), -0.042 (inactive).
For FBXO7 (UniProt Q9Y3I1) the value was -0.026 (inactive); for GMEB1 (UniProt Q9Y692), -0.12 (inactive); for GLUD1 (UniProt P00367), 0.25 (inactive).
Under FANCI (UniProt Q9NVI1) stands -0.043 (inactive); under HDAC10 (UniProt Q969S8), -0.255 (inactive); under FUCA1 (UniProt P04066), -1.16 (active).
For GUK1 isoform 2 (UniProt Q16774), the log2 fold change is 0.134 (inactive).
On to GOLGB1 isoform 2 (UniProt Q14789), for which the log2 fold change is -0.022 (inactive).
For the target FANCD2 isoform 1 (UniProt Q9BXW9), the log2 fold change is -0.06 (inactive).
Under IDH3A (UniProt P50213) stands -0.016 (inactive); under GLCCI1 (UniProt Q86VQ1), -0.074 (inactive); under FMC1 (UniProt Q96HJ9), -0.128 (inactive).
Under GABPA (UniProt Q06546) stands -0.036 (inactive); under GEMIN5 (UniProt Q8TEQ6), 0.015 (inactive).
For GLS (UniProt O94925) the value was -0.021 (inactive); for HEXA (UniProt P06865), -0.491 (active); for GEMIN2 (UniProt O14893), -0.154 (inactive).
With GNPAT (UniProt O15228), the log2 fold change was -0.129 (inactive).
HNRNPH2 (UniProt P55795): the log2 fold change is 0.056 (inactive).
Consider HNRNPH1 (UniProt P31943), for which the log2 fold change was 0.004 (inactive).
